{
  "source": "the supplement of paper PMC9844399",
  "note": "Counter-ions that a name gives are not always drawn.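 Further: High-content confocal imaging of branched-DNA amplified FISH in 384-well plates, Hoechst-defined nuclei, score is well value minus plate DMSO median over DMSO robust SD, four wells per compound.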",
  "data": [
    {"test_system": "HeLa", "experiment": "MALAT1 nuclear FISH intensity, robust Z-score vs DMSO; higher = more nuclear MALAT1 lncRNA, active = -3 or less", "settings": "10 µM; 6 h", "values": [
      {"smiles": "Brc1c(NC2=NCCN2)ccc2nccnc12", "note": "[Brimonidine]", "MALAT1 nuclear FISH intensity": "-1.1 (inactive)"},
      {"smiles": "COCCOC(=O)C1=C(C)NC(C)=C(C(=O)OC(C)C)C1c1cccc([N+](=O)[O-])c1", "note": "(stereo not given) [Nimodipine]", "MALAT1 nuclear FISH intensity": "0.0485 (inactive)"},
      {"smiles": "NC(=O)c1ncn([C@@H]2O[C@H](CO)[C@@H](O)[C@H]2O)n1", "note": "[Ribavirin]", "MALAT1 nuclear FISH intensity": "-0.394 (inactive)"},
      {"smiles": "COC(=O)C1=C(C)NC(C)=C(C(=O)OCC(C)C)C1c1ccccc1[N+](=O)[O-]", "note": "(stereo not given) [Nisoldipine]", "MALAT1 nuclear FISH intensity": "0.765 (inactive)"},
      {"smiles": "CC(C[N+](C)(C)C)OC(N)=O", "note": "(stereo not given) [Bethanechol Chloride]", "MALAT1 nuclear FISH intensity": "0.16 (inactive)"},
      {"smiles": "COc1ccc(C[C@H](N)C(=O)N[C@H]2[C@@H](O)[C@H](n3cnc4c(N(C)C)ncnc43)O[C@@H]2CO)cc1", "note": "[Puromycin.2HCl]", "MALAT1 nuclear FISH intensity": "2.03 (inactive)"},
      {"smiles": "COc1ccc(CC2c3cc(OC)c(OC)cc3CC[N+]2(C)CCC(=O)OCCCCCOC(=O)CC[N+]2(C)CCc3cc(OC)c(OC)cc3C2Cc2ccc(OC)c(OC)c2)cc1OC", "note": "(stereo not given) [Atracurium Besylate]", "MALAT1 nuclear FISH intensity": "-0.402 (inactive)"},
      {"smiles": "C#CCCCCCCCCCCCCCCCC(=O)O", "note": "[17-Octadecynoic acid]", "MALAT1 nuclear FISH intensity": "-0.883 (inactive)"},
      {"smiles": "C/C(=C\\C(=O)OCCCCCCCCC(=O)O)C[C@@H]1OC[C@H](C[C@@H]2O[C@H]2[C@@H](C)[C@H](C)O)[C@@H](O)[C@H]1O", "note": "[Mupirocin]", "MALAT1 nuclear FISH intensity": "-0.317 (inactive)"},
      {"smiles": "N[C@@H]1CONC1=O", "note": "[Cycloserine]", "MALAT1 nuclear FISH intensity": "-1.65 (inactive)"},
      {"smiles": "Cc1cccc(Nc2ccccc2C(=O)O)c1C", "note": "[Mefenamic Acid]", "MALAT1 nuclear FISH intensity": "0.551 (inactive)"},
      {"smiles": "CCCCCCCCCCCCCCCC(=O)C1=C(O)[C@@H](CO)OC1=O", "MALAT1 nuclear FISH intensity": "-1.76 (inactive)"},
      {"smiles": "CCCCC1C(=O)N(c2ccccc2)N(c2ccccc2)C1=O", "note": "[Phenylbutazone]", "MALAT1 nuclear FISH intensity": "-1.49 (inactive)"},
      {"smiles": "CCOC(=O)C1=C[C@@H](OC(CC)CC)[C@H](NC(C)=O)[C@@H](N)C1", "note": "[Oseltamivir Phosphate]", "MALAT1 nuclear FISH intensity": "-0.873 (inactive)"},
      {"smiles": "Nc1nc(=O)n([C@@H]2CS[C@H](CO)O2)cc1F", "note": "[Emtricitabine]", "MALAT1 nuclear FISH intensity": "0.714 (inactive)"},
      {"smiles": "CC(C)[C@H](NC(=O)OCc1ccccc1)C(=O)N[C@H](C=O)Cc1ccccc1", "note": "[Calpain Inhibitor III]", "MALAT1 nuclear FISH intensity": "-0.153 (inactive)"},
      {"smiles": "COc1cc(CNC(=O)CCCCCCC(C)C)ccc1O", "note": "[Dihydrocapsaicin]", "MALAT1 nuclear FISH intensity": "0.437 (inactive)"},
      {"smiles": "CCCCCC(O)C=CC1C(O)CC(O)C1CC=CCCCC(=O)O", "note": "(stereo not drawn) [8-epi-Prostaglandin F2a]", "MALAT1 nuclear FISH intensity": "-0.0974 (inactive)"},
      {"smiles": "CCN(CC)CCNC(=O)c1c(C)[nH]c(/C=C2\\C(=O)Nc3ccc(F)cc32)c1C", "note": "[Sunitinib malate]", "MALAT1 nuclear FISH intensity": "-1.09 (inactive)"},
      {"smiles": "CCCCC[C@H](O)/C=C/[C@@H]1[C@@H](C/C=C\\CCCC(=O)O)[C@H](O)C[C@H]1O", "note": "[9b,11a-Prostaglandin F2]", "MALAT1 nuclear FISH intensity": "-1.43 (inactive)"},
      {"smiles": "Nc1ccc(O)c(C(=O)O)c1", "note": "[Mesalamine]", "MALAT1 nuclear FISH intensity": "-0.321 (inactive)"},
      {"smiles": "CN1C2CCCC1CC(NC(=O)c1nn(C)c3ccccc13)C2", "note": "(stereo not given)", "MALAT1 nuclear FISH intensity": "0.639 (inactive)"},
      {"smiles": "CN(C)CCC[C@@]1(c2ccc(F)cc2)OCc2cc(C#N)ccc21", "note": "[Escitalopram]", "MALAT1 nuclear FISH intensity": "0.947 (inactive)"},
      {"smiles": "CN(C)[C@@H]1C(O)=C(C(N)=O)C(=O)[C@@]2(O)C(O)=C3C(=O)c4c(O)cccc4[C@@](C)(O)[C@H]3[C@H](O)[C@@H]12", "MALAT1 nuclear FISH intensity": "-0.288 (inactive)"},
      {"smiles": "CC(COc1ccccc1)N(CCCl)Cc1ccccc1", "note": "(stereo not given)", "MALAT1 nuclear FISH intensity": "0.373 (inactive)"},
      {"smiles": "CCCC(CCC)C(=O)O", "note": "[Valproic Acid]", "MALAT1 nuclear FISH intensity": "-0.016 (inactive)"},
      {"smiles": "Cn1cc(C2=C(c3ccc(Cl)cc3Cl)C(=O)NC2=O)c2ccccc21", "MALAT1 nuclear FISH intensity": "0.112 (inactive)"},
      {"smiles": "CC1=NN(c2ccccc2)C(=O)C1", "MALAT1 nuclear FISH intensity": "-1.67 (inactive)"},
      {"smiles": "CC(C)n1nc(-c2cc3cc(O)ccc3[nH]2)c2c(N)ncnc21", "note": "[PP242 hydrate]", "MALAT1 nuclear FISH intensity": "0.0212 (inactive)"},
      {"smiles": "O=C(O)c1cn(C2CC2)c2cc(N3CCNCC3)c(F)cc2c1=O", "note": "[Ciprofloxacin]", "MALAT1 nuclear FISH intensity": "0.579 (inactive)"},
      {"smiles": "Nc1nnc(-c2cccc(Cl)c2Cl)c(N)n1", "note": "[Lamotrigine]", "MALAT1 nuclear FISH intensity": "1.21 (inactive)"},
      {"smiles": "COc1cc([C@@H]2c3cc4c(cc3[C@@H](O[C@@H]3O[C@@H]5CO[C@@H](c6cccs6)O[C@H]5[C@H](O)[C@H]3O)[C@H]3COC(=O)[C@H]23)OCO4)cc(OC)c1O", "note": "[Teniposide]", "MALAT1 nuclear FISH intensity": "1.83 (inactive)"},
      {"smiles": "COC(=O)Nc1nc2cc(C(=O)c3ccc(F)cc3)ccc2[nH]1", "note": "[Flubendazol]", "MALAT1 nuclear FISH intensity": "0.604 (inactive)"},
      {"smiles": "CC[C@H]1OC(=O)[C@H](C)[C@@H](O[C@H]2C[C@@](C)(OC)[C@@H](O)[C@H](C)O2)[C@H](C)[C@@H](O[C@@H]2O[C@H](C)C[C@H](N(C)C)[C@H]2O)[C@](C)(O)C[C@@H](C)CN(C)[C@H](C)[C@@H](O)[C@]1(C)O", "note": "[Azithromycin]", "MALAT1 nuclear FISH intensity": "-0.745 (inactive)"},
      {"smiles": "CC(=O)OCC(=O)[C@@]1(O)CC[C@H]2[C@@H]3CCC4=CC(=O)CC[C@]4(C)[C@@]3(F)[C@@H](O)C[C@@]21C", "note": "[Fludrocortisone Acetate]", "MALAT1 nuclear FISH intensity": "1.96 (inactive)"},
      {"smiles": "NCCS", "MALAT1 nuclear FISH intensity": "-1.17 (inactive)"},
      {"smiles": "CN1C(CCl)Nc2cc(Cl)c(S(N)(=O)=O)cc2S1(=O)=O", "note": "(stereo not given) [Methyclothiazide]", "MALAT1 nuclear FISH intensity": "0.344 (inactive)"},
      {"smiles": "Cc1cc(C(=O)NNCc2ccccc2)no1", "note": "[Isocarboxazid]", "MALAT1 nuclear FISH intensity": "-0.791 (inactive)"},
      {"smiles": "CC(=O)N(O)CCCCCNC(=O)CCC(=O)N(O)CCCCCNC(=O)CCC(=O)N(O)CCCCCN", "note": "[Deferoxamine Mesylate]", "MALAT1 nuclear FISH intensity": "-1.42 (inactive)"},
      {"smiles": "C[C@H](CCC(=O)O)[C@H]1CC[C@H]2[C@@H]3[C@H](O)C[C@@H]4C[C@H](O)CC[C@]4(C)[C@H]3CC[C@]12C", "note": "[Chenodiol (Chenodeoxycholic Acid)]", "MALAT1 nuclear FISH intensity": "0.231 (inactive)"}
    ]}
  ]
}
